From PubChem BioAssay
The full list was thinned out, with hits kept by preference.
Pf Dd2 growth = qHTS Primary assay for Inhibitors of Plasmodium falciparum Dd2 growth in vitro; Potency, µM (series often up to 28.9 µM), inactives show at the top dose activity, negative = inhibition, actives largely listed as inhibitors; 4.3% of 120,000 active; P. falciparum Dd2 growth, SYBR Green, 72 h; active = well fitted inhibition curve with a large enough effect;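 note: plate controls were DMSO vehicle for no effect and reference drug for full effect; nearly all actives have a fitted effect of over 65% in size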
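Readout: SYBR Green fluorescence, 485 nm excitation, 535 nm emission, after ~16 h lysis at 37C. Before that, Dd2-infected red cells (2.5% hematocrit) grew 72 h with compound, 29 uM top final concentration.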
The depositor's hits bear a star; i = inactive; [ ] = remark or other dose. Potency is the fitted concentration of half-maximal effect.

SMILES | Pf Dd2 growth
CN(C(=O)Cn1c2c(c(=O)n1Cc1ccccc1)CCN(Cc1ccccc1)C2)c1ccccc1 | i
O=C(c1ccccc1F)N1CCn2c(nnc2-c2cccnc2)C1 | 8%
CC1(C)[C@H]2CC[C@@H](CNC(=O)c3ccccc3)[C@@H]1C2 | -12%[44.1 µM]
O=C1NCCC[C@@H]1NC(=O)[C@H]1CN(C(=O)c2cccs2)CCN1C(=O)c1cccs1 | i
COc1cccc(C(=O)N2CCC(C(NC(=O)c3cccs3)C(=O)NCC(C)C)CC2)c1 (stereo not given) | i
O=C(Cn1ncc2ccccc2c1=O)NC1CCCc2c1[nH]c1c(Cl)cccc21 (stereo not given) | -5%
COCCCNC(=O)c1ccc2c(c1)N(Cc1ccccc1)C(=O)c1ccccc1S2 | -15%
COC(=O)[C@@H](C)NC(=O)[C@H]1CN(S(=O)(=O)c2ccccc2)CCN1C(=O)NC1CCCCC1 | 14%
CNc1nccc(N2CCC(CC(=O)NCCCN(C)C)CC2)n1 | i
CC1(C)N=C(c2ccccc2)C(=O)N1CC(N)=O | 55%
CC(=O)N1C[C@@H]2CCCN3CCC[C@@H]([C@H]23)[C@H]1CCCC(=O)NCCC1CCN(C(C)C)CC1 | i
Cc1nc2c(-c3ccccc3)c(C)[nH]n2c(=O)c1Cc1ccc(Br)cc1 | 7.9µM*
CN1CC(=O)N(c2ccccc2)Cc2c(NCCc3ccc(Cl)cc3)ncnc21 | i
Cc1cc(Cl)ccc1NC(=O)N1CCC(n2cnnc2C2CC2)C1 (stereo not given) | -39%
COc1cccc(Nc2nc(-c3ccccc3)c3cc(C)ccc3n2)c1 | 10µM*
COc1ccccc1N1CCN(C(=O)C[C@@H]2O[C@H](CNC(=O)c3cccc(F)c3)[C@@H](O)[C@H]2O)CC1 | i
Cc1cnc(CCNC(=O)C2CCCC2)n1Cc1ccc(F)cc1 | -8%
Cc1ccn2c(Nc3ccc(F)cc3)c(-c3ccc(C)o3)nc2c1 | 10µM*
CCOc1ccc(C(=O)Nc2ccc3nc(N(CC)CC)cc(C)c3c2)cc1 | -8%
CCc1cccc(NC(=O)c2c(C)oc3nc(C)nc(N4CCCC4)c23)c1 | -9%
Cc1ccc(NC(=O)C2CCN(S(=O)(=O)c3c(C)noc3C)CC2)cc1C | -9%
Cc1noc(C)c1-c1cc2cc(C(C)C)oc2c(NC(C)C)n1 | -10%[44.1 µM]
COc1ccccc1CNC[C@H]1Cn2c(-c3cccc(Cl)c3)cnc2CO1 | 13µM*
CCCn1ccc2oc(C)c(C(=O)NCc3ccccc3)c2c1=O | -9%
COCCNC(=O)C(C)[C@@H]1CCc2c(C)cc(OCCOC)c(C)c2[C@@H]1O (stereo not given in full) | -15%[44.1 µM]
SMILES | Pf Dd2 growth
CCn1ccc(C(=O)NCC23CCCC=C2NC(=O)CC3)n1 (stereo not given) | -3%
COc1cccc(NC(=O)N2CCC(Oc3ncccc3C(=O)N3CCOCC3)C2)c1 (stereo not given) | 9%
CC(Oc1ccccc1)C(=O)N1CCC(n2cc(-c3nc(C4CC4)no3)nn2)C1 (stereo not given) | i
COCC(=O)Nc1ccc(-c2noc([C@@H]3CCCN3Cc3cc4ccccc4o3)n2)cn1 | -16%[44.1 µM]
CN(Cc1cccc(C(F)(F)F)c1)C(=O)Cc1ccc(F)cc1 | i
O=C(NCc1cccc(F)c1)N1CCCC(Cn2cnc3cccnc32)C1 (stereo not given) | -14%
COc1cc(NC(=O)c2nn(C)c3c2CS(=O)(=O)c2ccccc2-3)cc(OC)c1 | -21%
O=C(CCc1c[nH]c2ccccc12)Nc1cccc(-c2nnc3n2CCCC3)c1 | 3.2µM*
Cc1cccc(OC[C@H]2C[C@@H](NC(=O)c3ccccc3)[C@H](O)[C@@H]2O)n1 | -12%[44.1 µM]
Cc1ccc(N2CCN(S(=O)(=O)c3cc(Br)cc4c3N(C(=O)C3CC3)CC4)CC2C)cc1 (stereo not given) | i
CC(C)(C)c1nnc2n1C(C(=O)N1CCN(c3ncccn3)CC1)CC2 (stereo not given) | 28%
COc1cc(Nc2nc(-c3ccccc3)no2)cc(OC)c1OC | -4%
CC(=O)N1CCC(Cc2nc(-c3ccccc3)n[nH]2)CC1 | -19%
COCC(=O)N1CCC2(CCN(Cc3cccc(C)n3)CC2)C(CO)C1 (stereo not given) | 12%
Fc1cccc(-c2cc(-c3cn[nH]c3)c3cncn3c2)c1 | -2%[44.1 µM]
Cc1ccc(-n2c(SCC(=O)NCc3ccc(F)cc3)nc3c([nH]c4ccccc43)c2=O)cc1 | i
CCC(CC)NC(=O)C1CCN(c2cnn(CCOC)c(=O)c2)C1 (stereo not given) | 0%
CCCN1C(=O)Cc2ccccc2C1C(=O)NCc1ccccc1Cl (stereo not given) | -13%
CCc1nc(-c2c3n(c(=O)n(CC(=O)Nc4ccccc4Cl)c2=O)CCCC3)no1 | -15%
Cc1ccn2c(Nc3ccc4c(c3)OCO4)c(-c3ccc(O)cc3)nc2c1 | 13µM*
CC(Cc1ccc2c(c1)OCO2)CN1CCC(CO)(CN2CCCC2)CC1 (stereo not given) | 5µM*
CCOc1ccc(C(=O)Nc2ccc(-c3nnc4n3CCCCC4)cc2)cc1OCC | -18%
COc1ccc(C2C=C(c3ccccc3)Nc3nc(NC(=O)/C=C/c4ccc(Cl)cc4)nn32)cc1 (stereo not given) | 10µM*
Cc1ccc(CN2C(=O)c3ccccc3Sc3ccc(C(=O)OCc4ccco4)cc32)cc1 | -16%
COc1ccc(-c2ccccc2)cc1N1C(=O)[C@@H]2C[C@H]1CN2C(=O)C1(N)CC1 | -1%
SMILES | Pf Dd2 growth
Cc1cc(C)n(C)c(=O)c1C(=O)N1CCC2(CC1)CNC(C(=O)O)C2 (stereo not given) | -6%
COCCn1nc2n(c1=O)CCN(Cc1ccc(Br)s1)CC2 | 18%
CCCCCNC(=O)Cc1csc2nc(C)c(-c3cc(C)n(-c4ccccc4CC)n3)c(=O)n12 | -19%
CCC(=O)N1CCC(n2c(C)cnc2C2CC2)CC1 | 17%
Cc1cn(CC(=O)NC(c2nnc3n2CCNCC3)C(C)C)c(=O)[nH]c1=O (stereo not given) | 28%
Cc1ccc(Cn2c(C3CCN(C(=O)Cc4cccc(F)c4)CC3)n[nH]c2=O)cc1 | i
CCCN(CC1CCOC1)S(=O)(=O)c1ccc(F)cc1 (stereo not given) | 34%[5.79 µM]
Cc1ccccc1Cn1nnc2c(=O)[nH]c(C3CCCN(C(=O)c4ccc(C(C)(C)C)cc4)C3)nc21 (stereo not given) | 8.9µM*
Cc1ccc(C(=O)N2CCC3(CC2)NC(=O)N(Cc2ccccc2)C3=O)cc1F | 10%
Cc1oc(-c2cccc(C(F)(F)F)c2)nc1CN1CCCC(CO)C1 (stereo not given) | 11µM*
Cc1ccc(C(=O)N2CCC3(CC2)N(c2ccccc2)C(=O)CS3(=O)=O)cc1F | -25%
CN(CC1(c2ccccc2)CC1(C)C)C(=O)c1cn(C/C=C/c2ccccc2)nn1 (stereo not given) | -3%
CCCC(=O)N1CCC(N2CC3CC(C2)[C@H]2CCCC(=O)N2C3)CC1 (stereo not given in full) | -11%
CCc1nc2c(c(-c3ccc(Cl)cc3)n1)CN(Cc1ccc(N(C)C)cc1)CC2 | 8.9µM*
CCN1c2cc(C(=O)Nc3cccc(Br)c3)ccc2C(=O)N2CCCCC21 (stereo not given) | 0%
Cc1ccc(C2=NC3(CCN(C(=O)c4ccc[nH]4)CC3)ON2)cc1 | -56%
CCN(CC)CCCNC(=O)c1nn(-c2ccc(OC)c(Cl)c2)c(=O)c2c1c1ccccc1n2C | 1µM*
Cc1ccc(/C=C/c2onc(C)c2S(=O)(=O)N2CCC(C(=O)N3CCN(c4ccccc4F)CC3)CC2)cc1 | 6.3µM*
